According to the supplement of paper PMC10338343:
± gives the standard deviation.

Columns and labels:
[1] = system: MILI (PIWIL2) piRISC loaded with L1MC piRNA (26 nt); test: pre-steady-state target cleavage rate (min^-1); guide: L1MC piRNA 5'p-UAACUAAAUACUAUGCAAGCUGUAGG; higher = faster piRNA-guided slicing of the target; conditions: auxiliary factor: 500 nM mouse GTSF1
How it was run: (§1)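 The pre-steady-state cleavage rate was obtained by Cleave-'n-Seq with a burst-and-steady-state fit. A transcribed, DNA-blocked target RNA library (0.1 nM) was mixed with 1 nM active affinity-purified piRISC carrying one synthetic guide, with or without 500 nM GTSF1 partner protein, in HEPES–potassium acetate buffer at 33 °C for 0–8 or 0–960 min. Uncleaved targets were sequenced and normalised to depth and to weakly complementary targets, with three trials pooled and k3 capped at 0.0001 min^-1.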

[2] = system: EfPiwi piRISC loaded with L1MC piRNA (26 nt); test: pre-steady-state target cleavage rate (min^-1); auxiliary factor: 500 nM Ephydatia muelleri Gtsf1; guide: L1MC piRNA 5'p-UAACUAAAUACUAUGCAAGCUGUAGG; MIWI and MILI are mouse PIWI proteins and EfPiwi is from a freshwater sponge; tags in brackets are library labels; higher = faster piRNA-guided slicing of the target
How it was run: as §1

| Sequence | pre-steady-state target cleavage rate [1] | pre-steady-state target cleavage rate [2] |
| --- | --- | --- |
| UCCUGGAUGUCCUUGCAUAGUAUGUAGUUA | 0.107 ± 0.022 | 0.00374 ± 0.0037 |
| UCCUGGAACAGCUUGCAUAGUAUUUUCAUA | 0.0434 ± 0.013 | 0.00388 ± 0.002 |
| UCCUGGAUCACCUUGCAUAGUAUUUAGUAA | 0.247 ± 0.038 | 0.00344 ± 0.0031 |
| UCCUGCUUGUGCUUGCAUAGUAUUUAGUAA | 0.0582 ± 0.015 | 0.00475 ± 0.0026 |
| UCCUCCAACAGCUUGCAUAGUAUUUUCAAA | 0.0817 ± 0.015 | 0.00396 ± 0.0027 |
| UCCUGCUACAGCUUGGAUAGUAUUUAGAUA | 0.0476 ± 0.016 | 0.00339 ± 0.001 |
| UCCUCCUACAGCUUGCAUAGUUAUUAGUUA | 0.0492 ± 0.015 | 0.0094 ± 0.0036 |
| UCCUGGAUGACGAUGCAUAGUAUUUAGUUA | 0.0949 ± 0.013 | 0.00546 ± 0.0027 |
| UCCUGGAACAGCUUGCAUAGUAUUUUGUUA | 0.154 ± 0.029 | 0.00368 ± 0.0018 |
| UCCUGCUACAGCUUGCAUAGAUUUUAGUAA | 0.0161 ± 0.0046 | 0.0033 ± 0.0022 |
| UCCUCCUAGAGCUUGCAUAGUAUUUUCAAA | 0.0731 ± 0.019 | 0.00252 ± 0.0022 |
| UCCUCCUACAGCUUGCAUAGUAUUAUCUAA | 0.187 ± 0.045 | 0.00413 ± 0.0033 |
| UCCUCCUACAGCUUGGAUAGAAUUUAGUUA | 0.0614 ± 0.015 | 0.00574 ± 0.0016 |
| UCCUGGUACAGCUUGCAUAGUAAUUACAAA | 0.021 ± 0.0095 | 0.00331 ± 0.0026 |
| UCCUGCAACAGCUUGCAUAGUAUUUACAAA | 0.232 ± 0.053 | 0.00305 ± 0.0022 |
| UCCUGGAUCAGCUUGCUUAGUUUUUAGUUA | 0.0369 ± 0.011 | 0.00518 ± 0.0042 |
| UCCUGGUACUCCUUGCAUAGUAUUUAGAAA | 0.0265 ± 0.01 | 0.00304 ± 0.0022 |
| UCCUGGAUGUCCUUGCAUAGUAUUUAGUCUA | 0.0325 ± 0.01 | 0.00301 ± 0.0024 |
| UCCUGGAUGUGCUUGCAUAGUAUUUAGAAA | 0.0532 ± 0.013 | 0.00293 ± 0.0018 |
| UCCUGCUACAGCUUGCAUAGAAUAUAGUUA | 0.0873 ± 0.021 | 0.00332 ± 0.0022 |
| UCCUCCUACAGCUUGCAUAGUAUUGAGUUA | 0.133 ± 0.026 | 0.00534 ± 0.002 |
| UCCUCCUACAGCUUGCAUAGUAAUUAGUAA | 0.141 ± 0.021 | 0.0063 ± 0.0029 |
| UCCUCCUACAGCUUGCAAAGUAUUAAGUUA | 0.0872 ± 0.014 | 0.00696 ± 0.0033 |
| UCCUGGAACUCCUUGCAUAGUAUUUAGAAA | 0.162 ± 0.029 | 0.00313 ± 0.0019 |
| UCCUCCAACAGCUUGCAUAGUAUUUACAAA | 0.113 ± 0.022 | 0.00355 ± 0.0024 |
| UCCUCCUACAGCUUGCAUAGUUUUUAGAAA | 0.0703 ± 0.019 | 0.00527 ± 0.0024 |

| Sequence | pre-steady-state target cleavage rate [1] | pre-steady-state target cleavage rate [2] |
| --- | --- | --- |
| UCCUGCUACAGCUUGCAUAGUAAAUAGUUA | 0.17 ± 0.027 | 0.00532 ± 0.0029 |
| UCCUGGAUCAGCUUGCAUAGUUUUUAGUAA | 0.0337 ± 0.0089 | 0.00477 ± 0.0025 |
| UCCUGCUACACCUUGCAUAGUAUUUUCAAA | 0.0765 ± 0.028 | 0.00244 ± 0.0022 |
| UCCUGGAACAGCUAUGCAUAGUAUUUAGUUA | 0.21 ± 0.018 | 0.0102 ± 0.0029 |
| UCCUGGAACAGCUUGCAUACUAUUUAGUAA | 0.0934 ± 0.025 | 0.00398 ± 0.0022 |
| UCCUGGAUCAGGUUGCAUAGUAUUUAGAUA | 0.1 ± 0.023 | 0.00381 ± 0.0026 |
| UCCUGGAACAGCUUGCAUAGUAUUUAAUUA | 0.102 ± 0.021 | 0.00345 ± 0.0024 |
| UCCUCCUACAGCUUGCAUAUUAUUUAGUUA | 0.0824 ± 0.011 | 0.0783 ± 0.025 |
| UCCUCCUACAGCAUCCAUAGUAUUUAGUUA | 0.175 ± 0.042 | 0.00359 ± 0.0017 |
| UCCUCCUACAGCUUCGAUAGUAUUUAGUAA | 0.217 ± 0.02 | 0.00413 ± 0.0021 |
| UCCUGGAUGAGCUUGCAAAGUAAUUAGUUA | 0.0348 ± 0.0091 | 0.00431 ± 0.0022 |
| UCCUCCUACAGCUUGCAUAGUAUAAACAAA | 0.165 ± 0.043 | 0.00398 ± 0.0028 |
| UCCUGCUACAGCUUGCAUACUAUUAAGUUA | 0.0719 ± 0.018 | 0.00453 ± 0.0019 |
| UCCUGGAUGAGCUUGCAUAGUAUUUAUUA | 0.0142 ± 0.0067 | 0.00268 ± 0.0022 |
| UCCUGGAUGAGCUAGCAUAGUAUUUAGAUA | 0.168 ± 0.028 | 0.00406 ± 0.002 |
| UCCUGCUACAGCUUGCAAAGUAUUUAGAUA | 0.0895 ± 0.012 | 0.00421 ± 0.0024 |
| UCCUGGAUCAGCUUGCAUAGGAUUUAGUUA | 0.0049 ± 0.0037 | 0.0025 ± 0.0024 |
| UCCUGGUACAGCUUGCAUAGUAUUUUGAAA | 0.06 ± 0.022 | 0.00282 ± 0.0028 |
| UCCUGCAUGAGCUUGCAUAGUAUUUACAAA | 0.0926 ± 0.026 | 0.00266 ± 0.0017 |
| UCCUGGAACACGUUGCAUAGUAUUUAGUAA | 0.254 ± 0.036 | 0.00365 ± 0.0034 |
| UCCUGGAUCAGCUUGCAUAGUUUUUAGAUA | 0.0159 ± 0.0066 | 0.00428 ± 0.0026 |
| UCCUGGAUCAGCUUGCAUAGUAUUUACAUA | 0.0335 ± 0.0081 | 0.00271 ± 0.0021 |
| UCCUGGAACAGCUUGCAUAGAAUUUUGUUA | 0.0296 ± 0.01 | 0.00229 ± 0.0021 |
| UCCUGGAUGAGCUAGCAUAGUAUUUUGUUA | 0.159 ± 0.036 | 0.00327 ± 0.003 |
| UCCUCCUACAGCUUGCUUAGAAUUUAGUUA | 0.0487 ± 0.011 | 0.00419 ± 0.002 |
